# Records with an inconclusive call do not appear. Entries that show only a call come without a potency. The source made the active and inactive calls. Calls follow the shape of the dose curve; as a rule, active = well fitted inhibition curve with a large enough effect; inconclusive = small, poorly fitted or top-dose-only effect; inactive = flat fitted curve, though single readings scatter. Where a SMILES comes first, the peptide text is derived from it. Bridges are numbered along the chain shown (N, C = ends). [ ]: non-standard residue; d: D form. The star is where a group is joined. X2 = CC[C@H](C)CCCCC(=O)*; Dab = NCC[C@H](N)C(=O)O
# Assay: P-glycoprotein substrates identified in KB-8-5-11 adenocarcinoma cell line, qHTS therapeutic library screen (AID 1346987); also: nearly all actives have a fitted effect of over 65% in size
# Conditions: KB-8-5-11 (P-gp overexpressing) viability, CellTiter-Glo, 72 h; series mostly up to 44.5 µM
# Summary of the method: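 Luminescence from CellTiter-Glo, read 5 min after addition, quantified survival of KB-8-5-11 (P-gp-overexpressing) cells exposed to compounds for 72 h. AC50 was derived from concentration-response curves.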
# Potency is read from the fitted curve at half-maximal effect.
row,SMILES,Potency
1,O=C(NC1CCC1)c1ccc(C#Cc2cccc(F)c2)nc1,inactive
2,Cc1cc2c(N3CCCC3)nc(N3CCCC3)nc2n1C,inactive
3,COc1cc(CCO)ccc1O[C@@H]1O[C@H](CO)[C@@H](O)[C@H](O)[C@H]1O,inactive
4,CC(C)c1c(O)ccc2c1CC[C@H]1C(C)(C)CCC[C@]21C,inactive
5,Cc1cc(-c2ncc(-c3cccnc3)cc2/C=C/c2ccccc2)cnc1-c1cccnc1,10.3 µM (active)
6,O=[N+]([O-])c1cn2c(n1)OC[C@@H](OCc1ccc(-c3ccc(OC(F)(F)F)cc3)nc1)C2,inactive
7,Cc1cc2sc(NC(=O)Cc3ccccc3)nc2cc1Cl,inactive
8,COC(=O)c1ccc2c(c1)[nH]c1ncnc(NCCCN3CCCCC3)c12,inactive
9,Cc1cccc(C)c1N(CCCc1cccnc1)C(=O)C(C)N (centres undefined),inactive
10,CS(=O)(=O)OCCCNCCCOS(C)(=O)=O,inactive
11,CC1(C)CCCC2(C)C1C(=O)C=C(C(=O)O)C2(O)C(=O)O (centres undefined),inactive
12,CN(C)c1cccc(Oc2cnc(Nc3cccc(O)c3)nc2)c1,inactive
13,CSCC[C@H](NC(=O)[C@H](Cc1ccc(OS(=O)(=O)O)cc1)NC(=O)[C@@H](N)CC(=O)O)C(=O)NCC(=O)N[C@@H](Cc1c[nH]c2ccccc12)C(=O)N[C@@H](CCSC)C(=O)N[C@@H](CC(=O)O)C(=O)N[C@@H](Cc1ccccc1)C(N)=O,inactive
14,CNC[C@@H]1CC[C@@H](N)[C@@H](O[C@H]2[C@H](O)[C@@H](O[C@H]3OC[C@](C)(O)[C@H](NC)[C@H]3O)[C@H](N)C[C@@H]2N)O1,inactive
15,O=C(NCCN1CCC(n2c(=O)[nH]c3ccccc32)CC1)c1cc2cc(F)ccc2[nH]1,inactive
16,Cn1c(CO)c(-c2ccccc2)c2cc([N+](=O)[O-])ccc21,inactive
17,CCCC1([C@H](O)C/C=C/[C@H]2[C@H](O)CC(=O)[C@@H]2CCCCCCC(=O)OC)CCC1,inactive
18,CN1CCN(c2ccc(-c3cccc(CN4CCOCC4)c3)cc2NC(=O)c2c[nH]c(=O)cc2C(F)(F)F)CC1,inactive
19,Nc1ncnc2c1c(-c1ccc(Cl)cc1)nn2-c1cccc(-c2cnnn2Cc2cccc(-c3ccccc3)c2)c1,16.4 µM (active)
20,COc1cc(C[C@@H]2NCCc3cc(O)c(O)cc32)cc(OC)c1OC,inactive

row,SMILES,Potency
1,COc1ccc(NC(=O)c2ccc(-c3ccc(C(=N)N)cc3C)cc2)cc1N1CCN(C)CC1,inactive
2,C=C1CCC2[C@](C)(CCC[C@@]2(C)C=O)[C@H]1CC/C(C)=C/CO (some centres undefined),inactive
3,CC[C@H](C)/C=C(C)/C=C/C1=CC2=CC(=O)[C@]3(C)OC(=O)[C@@H](C(C)=O)[C@@H]3C2=CO1,inactive
4,O=C1Nc2ccccc2-c2nc3ccccc3c(=O)n2-c2c(O)cccc21,inactive
5,CC[C@H](C)CCCCC(=O)N[C@@H](CCN)C(=O)N[C@H](C(=O)N[C@@H](CCN)C(=O)N[C@H]1CCNC(=O)[C@H]([C@@H](C)O)NC(=O)[C@H](CCN)NC(=O)[C@H](CCN)NC(=O)[C@H](CC(C)C)NC(=O)[C@@H](CC(C)C)NC(=O)[C@H](CCN)NC1=O)[C@@H](C)O (X2-[Dab]T[Dab][Dab][Dab][dL]L[Dab][Dab]T; lactam 4-C),inactive
6,C=C1C(=O)O[C@@H]2[C@H]1CCC(C)=C(CCC(=O)O)[C@@]2(C)O,inactive
7,CN(C)C(=O)Nc1cccc(-c2ccc(N(C)C)cc2)c1,inactive
8,CC(=O)O[C@H]1CC[C@]2(C)[C@H]3CC[C@]4(C)Oc5oc(C)cc(=O)c5C[C@H]4[C@]3(C)CC[C@H]2C1(C)C,inactive
9,CC(C)(Cc1ccccc1)NCC(O)c1ccc(O)c(NS(C)(=O)=O)c1 (centres undefined),inactive
10,CCC(C)c1ccc(NC(=O)Cn2cnc3c2c(=O)n(C)c(=O)n3C)cc1 (centres undefined),inactive
11,c1ccc(-c2ccc(CNc3nc(-c4ccccn4)nnc3-c3ccccc3)cc2)cc1,4.61 µM (active)
12,C=C1C(=O)OC2C=C(C)CC/C=C(\CO)CC(O)C12 (centres undefined),inactive
13,CN(C)Cc1ccccc1,inactive
14,CCC/C=C/C=C/C1CC(O)C2(O)C(=O)OCC12 (centres undefined),inactive
15,CN1CC(O)c2cc(N=NC(N)=O)c(O)cc21 (centres undefined),inactive
16,CC1(NC(=O)c2ccc(C#Cc3cccc(F)c3)cn2)COC1,inactive
17,C=C[C@@]1(C)CCC2C(=CCC3[C@]2(C)CCC[C@@]3(C)C(=O)O)C1 (some centres undefined),inactive
18,C=C(C)[C@@H]1CC=C(COC(=O)NC(=O)c2ncn3c(=O)n(C)nnc23)CC1,inactive
19,COc1ccc([C@H]2Cc3cccc(O)c3C(=O)O2)cc1OC,inactive

# Reference: PubChem BioAssay (NCATS)
